# RGS12 GoLoco inh-1: blocks human Gai1 binding to RGS12 GoLoco peptide, red readout | P63096 | Gai1:RGS12 GoLoco peptide FP, rhodamine, 10 min | Potency, µM (top dose mostly 61.6 µM), for inactives: at the top dose activity, negative = inhibition, actives largely listed as inhibitors | 0.44% of 230,000 active | AID 880; active = well fitted inhibition curve with a large enough effect, not every such curve was filed as active; inactive = no such curve, though single readings can be large or run the other way; note: potency is the fitted concentration of half-maximal effect; % is set by controls: 0 for no effect and ±100 for the full control effect; nearly all actives have a fitted effect of over 30% in size
# Tau fluor counter: counter-screen for tau fibril formation inhibitors; tau K18 P301L Alexa594 fluorescence, heparin fibrillization; AID 1463; Potency, µM (series often up to 57.7 µM), without a hit: at the top dose activity change, negative = decrease; 0.93% of 280,000 active; note: potency is the fitted concentration of half-maximal effect; % is set by controls: 0 for no effect and ±100 for the full control effect; nearly all actives have a fitted effect of over 55% in size
#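 Human tau K18 P301L (15 uM unlabeled, 0.24 uM Alexa 594-labeled) in 100 mM sodium acetate pH 7 with 20 uM heparin, 6 hr at 37 C. ThT 30 uM added, 1 hr ambient; Alexa 594 FP and total fluorescence read at 555/632 nm.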
# TRb-SRC2 inh: inhibitors of human thyroid hormone receptor beta-SRC2 interaction. P10828. TRbeta-SRC2 peptide binding, fluorescence polarization; receptor liganded with 1 µM T3. Potency, µM (top dose mostly 106 µM), inactives show at the top dose activity change, negative = inhibition, most hits filed as inhibitors. 0.065% of 280,000 active;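 note: potency is the fitted concentration of half-maximal effect; plate controls were bound peptide for no effect and peptide without receptor for full effect; nearly all actives have a fitted effect of over 50% in size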
# Target sequence (P10828 whole entry, looked up): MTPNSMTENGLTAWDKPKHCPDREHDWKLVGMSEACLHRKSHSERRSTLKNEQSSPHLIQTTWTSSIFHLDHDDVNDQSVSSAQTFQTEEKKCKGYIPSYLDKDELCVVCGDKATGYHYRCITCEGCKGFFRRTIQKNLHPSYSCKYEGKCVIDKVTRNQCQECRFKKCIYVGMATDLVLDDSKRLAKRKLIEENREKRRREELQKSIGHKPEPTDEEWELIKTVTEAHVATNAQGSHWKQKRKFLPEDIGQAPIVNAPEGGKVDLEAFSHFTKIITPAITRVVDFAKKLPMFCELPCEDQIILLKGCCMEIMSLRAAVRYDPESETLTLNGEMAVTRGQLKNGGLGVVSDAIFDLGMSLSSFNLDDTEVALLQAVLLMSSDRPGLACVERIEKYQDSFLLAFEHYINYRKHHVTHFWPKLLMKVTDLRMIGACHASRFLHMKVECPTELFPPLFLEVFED
#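 Each compound concentration gave % activity, normalized to unbound and bound Texas Red SRC2 controls, from polarization read after 5 hr ambient incubation with T3-loaded human TRb LBD.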
# Tau fibril FP: blocks human tau fibril formation measured by polarization; P10636; K18 P301L tau heparin fibrillization, Alexa594 FP, 6 h; Potency, µM (doses to about 57.7 µM), for the others: top-dose activity, negative = inhibition, most hits filed as inhibitors; 0.39% of 280,000 active; note: potency is the fitted concentration of half-maximal effect; % is set by controls: 0 for no effect and ±100 for the full control effect; nearly all actives have a fitted effect of over 55% in size
# Target sequence (P10636 561-689 P618L limits assumed): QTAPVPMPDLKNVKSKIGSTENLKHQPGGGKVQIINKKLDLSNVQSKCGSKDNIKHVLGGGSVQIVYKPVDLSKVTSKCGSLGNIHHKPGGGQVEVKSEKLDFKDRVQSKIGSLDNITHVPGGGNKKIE
#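 K18 P301L tau (15 uM unlabeled/0.24 uM Alexa 594-labeled, final) + compound + heparin 20 uM final; 100 mM NaOAc pH 7; 6 hr 37 C; ThT 30 uM final added, 1 hr RT; FP ex 555/em 632 nm.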
# Tau fibril ThT: blocks human tau fibril formation measured by thioflavin T; recombinant tau K18 P301L, heparin-induced fibrillization, ThT fluorescence; Potency, µM (highest dose often 57.4 µM), for the others: at the top dose activity, negative = inhibition, actives largely listed as inhibitors; 2.1% of 270,000 active; AID 1460; note: potency is the fitted concentration of half-maximal effect; % is set by controls: 0 for no effect and ±100 for the full control effect; nearly all actives have a fitted effect of over 55% in size
#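 Fibril formation assay: tau K18 P301L at 15 uM with trace Alexa 594 label, heparin inducer 20 uM, pH 7 sodium acetate buffer, 37 C for 6 hr; endpoint ThT signal.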
# TexasRed fluor: counter-screen for TRb-SRC2 inhibitors: fluorescence interference; TRb/SRC2 Texas Red total fluorescence interference; Potency, µM (series often up to 106 µM), inactives show at the highest dose fluorescence change, negative = quenching; 0.29% of 280,000 active; AID 1479; active = well fitted curve in either direction with a large enough effect; inconclusive = small, poorly fitted or top-dose-only effect; note: potency is the fitted concentration of half-maximal effect; % is set by controls: 0 for no effect and ±100 for the full control effect
#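 Human TRb ligand-binding domain at 0.6 uM with 20 nM Texas Red SRC2 peptide in Tris buffer containing 1 uM T3 and 5% DMSO, incubated with compound 5 h at ambient temperature. Total fluorescence (555/632 nm) calculated as parallel + 2 × perpendicular.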
# RGS12 GoLoco inh-2: confirmation of human RGS12 GoLoco motif inhibitors | Gai1/rhodamine-RGS12 GoLoco peptide fluorescence polarization | 50% of 110 active | shares compounds with RGS12 GoLoco inh-1 | AID 2390 | Potency, µM (top dose mostly 57.1 µM), inactives show top-dose activity, negative = inhibition, usual class: inhibitors
# Numbers without * were called inactive; ? = inconclusive; / = no result given; ! = not active in a repeat; [ ] = remark or other dose. Compounds with a hit are over-represented: about 3.2% of the library has one in this group of screens. Unless noted, calls come from the whole dose curve; as a rule, active = well fitted curve in the direction sought with a large enough effect; inconclusive = small, poorly fitted or top-dose-only effect, or another doubt; inactive = no such curve, though single readings can be large; an effect the other way counts as inactive or inconclusive.
SMILES,RGS12 GoLoco inh-1,Tau fluor counter,TRb-SRC2 inh,Tau fibril FP,Tau fibril ThT,TexasRed fluor,others
O=C1NC(=O)N(Cc2ccccc2)C(=O)/C1=C\c1ccco1,69%,-4%,4%,-5%,?,4%,
CN1C(=O)NC(=O)/C(=C\c2ccc([N+](=O)[O-])o2)C1=O,24%,-21%,3%,?,28µM*,14%,
CCC(CO)(C(=O)OC1C[N+]2(C)CCC1CC2)c1ccccc1 (stereo unspecified),16µM*,-6%,-3%,-3%,-9%,-6%,RGS12 GoLoco inh-2=16µM*
Oc1ccc2c3c1OC1C(O)CC[C@]4(O)C(C2)N(CC2CCC2)CC[C@]314 (stereo partly specified),28µM*,-6%,3%,-3%,-4%,2%,RGS12 GoLoco inh-2=1%
Oc1ccc2c3c1OC1C(O)CC[C@@]4(O)[C@@H](C2)N(CC2CCC2)CC[C@]314 (stereo partly specified),6%,-10%,2%,-2%,-6%,-3%,
O=C1NC(=O)N(c2ccccc2)C(=O)/C1=C\c1ccc([N+](=O)[O-])o1,70%,?,8%,?,18µM*,17%,
O=C1NC(=O)C(=Cc2coc3ccccc3c2=O)C(=O)N1,16%,-19%,-5%,?,?,0%,
CCCC[N+]12CCC(CC1)C(C(=O)c1cccs1)C2 (stereo unspecified),6.3µM*,-5%,0%,-4%,-9%,1%,RGS12 GoLoco inh-2=16µM*
CN1CCN(c2ccc(N)c(N3CCN(C)CC3)c2)CC1,-61%,?,-21%,?,28µM*,18%,
O=c1[nH]c(O)c(N=Nc2ccc(S(=O)(=O)N3CCOCC3)cc2)c(=O)[nH]1,5%,-14%,12%,-4%,?,-1%,
C/C(=N\C(N)=O)N(C)Cc1ccc(Cl)nc1,/,/,-1%[201 µM],/,/,2%[201 µM],
COP(=O)(OC)Oc1nc(Cl)c(Cl)cc1Cl,/,/,-10%[201 µM],/,/,1%[201 µM],
O=C(NC(=O)c1c(F)cccc1F)Nc1cc(Cl)c(OC(F)(F)C(F)C(F)(F)F)c(Cl)c1F (stereo unspecified),/,/,2%[201 µM],/,/,-2%[201 µM],
CCC(C)(c1ccc(O)cc1)c1ccc(O)cc1,/,/,1%[201 µM],/,/,-1%[201 µM],
CC(C)c1cc2c(c(O)c1O)[C@@]1(C(=O)O)CCCC(C)(C)[C@@H]1CC2,-10%,?,-5%,?,14µM*,-1%,
CC1(C)[C@H](C=C(Cl)Cl)[C@H]1C(=O)O[C@H](C#N)c1ccc(F)c(Oc2ccccc2)c1,/,/,4%[201 µM],/,/,-2%[201 µM],
COc1ccc2c(c1OC)C(=O)OC2C1c2cc3c(cc2CCN1C)OCO3 (stereo unspecified),20µM*!,-5%,-1%,-3%,1%,-1%,RGS12 GoLoco inh-2=1%
O=P(OCC(Br)CBr)(OCC(Br)CBr)OCC(Br)CBr (stereo unspecified),/,/,-6%[201 µM],/,/,2%[201 µM],
C[C@@H]1O[C@H](OC2[C@@H](O)[C@H](O)C(O)[C@H](O)[C@H]2O)[C@@H](N)C[C@@H]1N=C(N)C(=O)O (stereo partly specified),1%[14.2 µM],/,/,/,/,/,
CC(C1CC1)C(O)(Cn1cncn1)c1ccc(Cl)cc1 (stereo unspecified),/,/,0%[201 µM],/,/,1%[201 µM],
Cn1c(NN=O)nc2ccccc21,7%,?,3%,-9%,18µM*,1%,
N#CS.N=C=S.N=C=S.[Cu].[NH2-].[NH2-].[NH2-].[NH2-].c1ccc2ncccc2c1,-15%[14.2 µM],/,/,/,/,/,
CN1C(=O)C(Cc2cccc3ccccc23)C(=O)N(C)C1=O,-6%,-20%,-10%,?,25µM*,3%,
CC[C@@]1(O)CC(O)c2c(cc3c(c2O)C(=O)c2c(O)ccc(O)c2C3=O)C1C(=O)OC (stereo partly specified),2.8µM*,-27%,-10%,-14%,7.9µM*,?,RGS12 GoLoco inh-2=5µM*
CCOC(=O)C(SP(=S)(OC)OC)c1ccccc1 (stereo unspecified),/,/,-3%,/,/,-4%,
CC(C)N1C(=O)N(c2ccccc2)CSC1=NC(C)(C)C,/,/,-2%[201 µM],/,/,5%[201 µM],
Cc1ccc(N=Nc2cc(C)ccc2N)cc1,4%,18µM*[quencher],1%,18%,11µM*,-1%,
O=C(Nc1ccccc1)Nc1ccnc(Cl)c1,/,/,6%[201 µM],/,/,-1%[201 µM],

# Bioassay records as filed in PubChem BioAssay.
